Screens: PubChem BioAssay, Columbia University Molecular Screening Center
Many of the other results were omitted from the sample, so hits are more common in it than they were.
VCAM1 TNFa pot = TNF alpha stimulated VCAM1 expression potentiation | HUVEC TNFa-stimulated VCAM-1 immunofluorescence, high-content imaging; scaled per plate to unstimulated/TNFa-only wells | activation, % at 2 µM | 93,000 compounds, 0.19% hits | AID 808;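 active means activation above the screen mean plus 3 SD, with well images confirming the hit on visual review, cut at about 28% in these data, passing the limit was not always enough; inconclusive means activation above that limit but images do not confirm it; inactive means activation not above that limit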;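 further: signal is the number of cytoplasmic VCAM-1 stained grains per positive cell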
VCAM1 pot conf = enhancers of VCAM1 induction in HUVEC – imaging, triplicate retest, confirmation. activation, % at 2 µM. shares compounds with VCAM1 TNFa pot. 230 tested, under 10 active. HUVEC TNFa-stimulated VCAM-1 immunofluorescence imaging;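 active means activation above 30% in triplicate retests at 2 µM, then confirmed by visual review of the well images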
Hits are given with their value; 0 = inactive; ? = inconclusive.

SMILES | VCAM1 TNFa pot | others
O=C(CN1C(=O)c2cccnc2C1=O)c1ccccc1 | 0
O=C(CSc1nnc(COc2ccccc2)n1Cc1ccco1)Nc1ccc2c(c1)OCCO2 | 0
O=c1oc2ccccc2c2c1ncn2C1CCCCC1 | 0
Cc1cc(C)c(S(=O)(=O)N(C2=NCCS2)S(=O)(=O)c2c(C)cc(C)cc2C)c(C)c1 | 0
Nc1nnc(SCCOc2ccc(Br)cc2)s1 | 0
CCOc1ccc(-c2nc(-c3cccnc3)no2)cc1 | 0
COc1ccc(OC)c(-n2c(-c3cccc(O)c3)n[nH]c2=S)c1 | 0
COC(=O)c1cnn(C(=O)c2cc(OC)ccc2Br)c1N | 0
COc1ccc(-n2ccnc2SCC(=O)Nc2ccccc2)cc1 | 80.8 | VCAM1 pot conf=0
CC1CCCCN1C(=O)Cn1cc(C(=O)c2ccco2)c2ccccc21 (configuration not stated) | 0
CCOC(=O)CNC(=O)c1cn(CC(C)C)c(=O)c2cc(OC)c(OC)cc12 | 55 | VCAM1 pot conf=0
CC(=O)c1c(C)cc(C)c(CSc2nnc(-c3ccco3)o2)c1C | 0
COc1cc2cc(Br)cc(Br)c2nc1C | 0
Nc1ccccc1NC(=O)c1ccccc1 | 0
O=C(CC1NC2CCCCC2NC1=O)Nc1cccc(C(F)(F)F)c1 (configuration not stated) | 0
Cc1cc(C)c2c(N)c(C(=O)N3CCN(c4ncccn4)CC3)sc2n1 | 0
CN1C(=O)CC(N2CCN(Cc3ccc(Cl)cc3)CC2)C1=O (configuration not stated) | 0
Cc1ccc(-n2nnc3c(SCC(=O)N4CCN(c5ccccc5)CC4)ncnc32)cc1 | 0
CCC/C(=N/NC(=O)c1csc(C)c1C)c1ccc(Cl)s1 | 0
CN(C)CC(C)(C)CNS(=O)(=O)c1ccc(Cl)c(Cl)c1 | 0
c1nc(N2CCOCC2)c2sc3nc(N4CCOCC4)c4c(c3c2n1)CCCC4 | 0
COc1ccc2oc(=O)c(C(C)=O)cc2c1 | 0
N#Cc1ccccc1Sc1ccccc1C(=O)Nc1ccccc1 | 0
O=S(=O)(Cc1cc(Sc2ccc(Cl)cc2)nc(-c2ccccc2)n1)c1ccccc1 | 50 | VCAM1 pot conf=0
COC(=O)C(NC(=O)c1ccc(C)cc1)(Nc1cccc(C)n1)C(F)(F)F (configuration not stated) | 0
SMILES | VCAM1 TNFa pot | others
O=C(COC(=O)Cc1cccc(C(F)(F)F)c1)NCC1CCCO1 (configuration not stated) | 0
Cc1nc(N2CCN(C(=O)c3ccc(Cl)cc3)CC2)c(C#N)c2c1COC(C)(C)C2 | 50 | VCAM1 pot conf=0
O=C(CC12CC3CC(CC(C3)C1)C2)NCC(=O)N1CCc2ccccc2C1 | 0
O=C(O)C1CCN(S(=O)(=O)/C=C/c2ccccc2)CC1 | 0
Cc1nc(CS(=O)(=O)c2ccccc2)cc(N2CCOCC2)n1 | 0
OC1(c2cccc(C(F)(F)F)c2)CCN(c2ncnc3c2[nH]c2ccc(F)cc23)CC1 | 0
COc1ccc2c(c1OC)C(=O)OC2CC(=O)c1ccc2c(c1)OCO2 (configuration not stated) | 0
COc1ccc2c(c1)c1c(n2C(C)=O)C(OC(C)=O)=NCC1 | 0
Cn1c(=O)c(C(=O)c2ccccc2)nc2ccccc21 | 0
Cc1nc2ccccc2n1CC(O)COC1CCCCC1 (configuration not stated) | 0
O=C(CSc1nc2ccccc2[nH]1)Nc1cc(C(F)(F)F)ccc1N1CCOCC1 | 0
O=C(Oc1ccc2ccc(OC(=O)N3CCOCC3)cc2c1)N1CCOCC1 | 0
CC1(C(=O)O)Cc2ccccc2C(=O)O1 (configuration not stated) | 0
CN(C)C(=O)c1ccccc1-c1ccccc1 | 0
COc1ccc(C2/C(=C(\O)c3cccc(OC)c3)C(=O)C(=O)N2c2ccccn2)cc1 (configuration not stated) | 0
O=C(COC(=O)c1cnccn1)Nc1ccc2c(c1)OCO2 | 0
O=C(COC(=O)c1cccnc1Nc1cccc(C(F)(F)F)c1)NCc1ccc2c(c1)OCO2 | 27.6 | VCAM1 pot conf=0
Cn1ccnc1SCC(=O)Nc1ccc2ccccc2c1 | 0
O=C(CN1C(=O)c2ccccc2C1=O)NCC1COc2ccccc2O1 (configuration not stated) | 0
COCCCn1c(SCC(=O)NCc2ccccc2)nc2ccccc2c1=O | 0
O=C(/C=C(\c1ccc(Cl)cc1)n1cncn1)c1ccc(Cl)cc1 | 0
CCOc1ccc(Oc2ccc(-c3nnc(-c4ccccc4)o3)cc2[N+](=O)[O-])cc1 | 0
C=CCNC(=O)CCCOc1ccc(C)cc1 | 0
O=C(CSc1nc2ccccc2[nH]1)c1ccc2c(c1)OCO2 | 0
CC(=O)OCc1nc2sc3c(c2c(=O)[nH]1)CCCC3 | 0
COc1ccc(NS(=O)(=O)c2ccc(C)c(C(=O)O)c2)cc1 | 0
